About 79,000 compounds went through this panel and 15% of them were active in at least one assay; those are over-represented in the sample as a whole. Active and inactive are the calls of the source. No stated cut-off is given here; in the data, active means growth inhibition above about 70%; inactive means the rest.
Columns and labels:
[1] = NCI Yeast Anticancer Drug Screen. Data for the rad50 strain (AID 155);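 further: 0% = growth of vehicle-only cultures of the same strain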; details: S. cerevisiae rad50 strain growth inhibition; at 50.0 µM; stronger effect = higher value
In short: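 Inhibition values express reduced yeast growth in compound-treated cultures relative to vehicle-treated controls.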

[2] = NCI Yeast Anticancer Drug Screen. Data for the mec2-1 strain (AID 157); details: S. cerevisiae mec2-1 strain, at 50.0 µM, stronger effect = higher value
In short: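 Test agents were screened against the mec2-1 yeast strain, with defined DNA repair or cell cycle alteration. Growth was scored as inhibition against vehicle-only controls.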

[3] = NCI Yeast Anticancer Drug Screen. Data for the sgs1 mgt1 strain (AID 161);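 further: 0% = growth of cultures given vehicle only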; details: S. cerevisiae sgs1 mgt1 strain, at 50.0 µM, stronger effect = higher value
In short: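 Inhibition of yeast growth, normalised to vehicle-treated controls, is reported for a strain bearing genetic alterations in DNA damage repair.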

[4] = NCI Yeast Anticancer Drug Screen. Data for the cln2 rad14 strain (AID 165);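 further: 0% = growth equal to vehicle treated cultures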; details: S. cerevisiae cln2 rad14 strain, at 50.0 µM, stronger effect = higher value
In short: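 Growth of compound-exposed yeast (cln2 rad14 genotype) measured and expressed as inhibition relative to vehicle.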

[5] = NCI Yeast Anticancer Drug Screen. Data for the bub3 strain (AID 167); details: S. cerevisiae bub3 mutant strain, at 50.0 µM, stronger effect = higher value
In short: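 Steps: expose the mutant yeast strain to compound; grow alongside vehicle-treated cultures; measure growth; express inhibition against the vehicle cultures.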

[6] = NCI Yeast Anticancer Drug Screen. Data for the mlh1 rad18 strain (AID 175); details: S. cerevisiae mlh1 rad18 strain growth inhibition; at 50.0 µM; stronger effect = higher value
In short: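 In this whole-cell yeast screen, a strain with altered DNA damage repair is challenged with compound, and its growth is measured against matched vehicle-treated controls.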

SMILES	growth inhibition [1]	growth inhibition [2]	growth inhibition [3]	growth inhibition [4]	growth inhibition [5]	growth inhibition [6]
O=C1OC2(C(F)(F)F)Oc3ccccc3CN2C12CCCCC2 (centres undefined)	17.6% (inactive)	35% (inactive)	11.4% (inactive)	25.1% (inactive)	42.5% (inactive)	13.2% (inactive)
CC12CCCCC1C(C(C)(C)OC(=O)c1ccc([N+](=O)[O-])cc1)CC2 (centres undefined)	15% (inactive)	8.2% (inactive)	17.4% (inactive)	-8.85% (inactive)	12.6% (inactive)	21.1% (inactive)
COc1ccc(CCC(O)c2ccccc2)cc1 (centres undefined)	25.7% (inactive)	20.4% (inactive)	3.65% (inactive)	16.1% (inactive)	19.3% (inactive)	16.1% (inactive)
CC1(C)C(=O)CC[C@]2(C)[C@H]3C(=O)C=C4[C@H]5C[C@@](C)(C(=O)O)CC[C@]5(C)CC[C@@]4(C)[C@]3(C)CC[C@@H]12	-4.8% (inactive)	-5.95% (inactive)	-3.85% (inactive)	-16.1% (inactive)	0.15% (inactive)	-0.95% (inactive)
O=C1CC2CCCCC2CC1c1ccccc1 (centres undefined)	6.35% (inactive)	-0.4% (inactive)	-4.55% (inactive)	-22.6% (inactive)	-22.5% (inactive)	-12.2% (inactive)
CCc1ccccc1NC(=O)Nc1cc(C)ccn1	25.6% (inactive)	12.9% (inactive)	21.8% (inactive)	21.3% (inactive)	32% (inactive)	27.9% (inactive)
Cc1csc2nc(-c3cccs3)nn12	0.75% (inactive)	-15.4% (inactive)	7.4% (inactive)	-1.55% (inactive)	-7.15% (inactive)	-9.1% (inactive)
CCS(=O)CCCN1CCc2ccccc2C1 (centres undefined)	25.5% (inactive)	-0.95% (inactive)	13.9% (inactive)	-33% (inactive)	-3% (inactive)	-5.95% (inactive)
C(=N/Nc1ccccc1)/c1ccco1	31.6% (inactive)	-1% (inactive)	-2.05% (inactive)	13.7% (inactive)	12.5% (inactive)	54.9% (inactive)
NC(=O)c1cccc(NC=O)c1	5.3% (inactive)	6% (inactive)	22.1% (inactive)	29.7% (inactive)	4.45% (inactive)	25.8% (inactive)
O=C(CNCc1ccccc1)NC(Cc1ccccc1)c1ccccc1 (centres undefined)	8.15% (inactive)	-14.3% (inactive)	0.35% (inactive)	16.9% (inactive)	13.4% (inactive)	20.9% (inactive)
O=C(CCc1ccccc1Cl)CC(=O)CC(O)(c1ccccc1)c1ccccc1	68% (inactive)	57.5% (inactive)	70.5% (active)	42.2% (inactive)	39.4% (inactive)	61.9% (inactive)
CC1Cn2c(nnc2-c2ccccc2O)S1 (centres undefined)	-14.1% (inactive)	0.6% (inactive)	-3.25% (inactive)	-2.95% (inactive)	-15.3% (inactive)	-12.6% (inactive)
NC1=Nc2ccccc2Sc2nncn21	-18.2% (inactive)	-43.9% (inactive)	-10.7% (inactive)	-10.6% (inactive)	0.1% (inactive)	-4.35% (inactive)
Clc1ccccc1OCCNC1CC1	20.7% (inactive)	-0.1% (inactive)	-10.8% (inactive)	-45% (inactive)	4.95% (inactive)	1.7% (inactive)
CCOC(=O)C(CS(=O)(=O)N(CC)CC)NC(=O)c1ccccc1 (centres undefined)	-1.4% (inactive)	-10.6% (inactive)	2.9% (inactive)	-10.8% (inactive)	5.15% (inactive)	-18.6% (inactive)
CC(SC(=S)SC(C)C(=O)O)C(=O)O (centres undefined)	6% (inactive)	15.3% (inactive)	22.3% (inactive)	44% (inactive)	-6.1% (inactive)	15.3% (inactive)
CC(C)(C)[Si](C)(C)OCCC1CC2(S(=O)(=O)C3=CC=C=C=C3)ON1CC2S(=O)(=O)c1ccccc1 (centres undefined)	6.8% (inactive)	-6.2% (inactive)	-1.45% (inactive)	-23.9% (inactive)	-20.4% (inactive)	17.1% (inactive)
CCOC(=O)c1ccc(-n2nc3nc(N)[nH]c(=O)c3n2)cc1	-17.8% (inactive)	-21.2% (inactive)	-4.35% (inactive)	-4.15% (inactive)	-52.9% (inactive)	-34.4% (inactive)
CCCCCCCCCC1=C(C#N)C(=O)OCCN1C	-12.9% (inactive)	-2.7% (inactive)	0.05% (inactive)	-22.1% (inactive)	-11.4% (inactive)	3.6% (inactive)

SMILES	growth inhibition [1]	growth inhibition [2]	growth inhibition [3]	growth inhibition [4]	growth inhibition [5]	growth inhibition [6]
CNCC(=O)Nc1ccc2c(c1)C(=O)c1ccc(NC(=O)CNC)cc1C2=O	11.5% (inactive)	13.9% (inactive)	19.4% (inactive)	-2.25% (inactive)	-11.9% (inactive)	23.8% (inactive)
CC(=O)Nc1ccc(N=NN(C)c2ccccc2)cc1	29.4% (inactive)	36% (inactive)	47.1% (inactive)	5.45% (inactive)	19.8% (inactive)	44.4% (inactive)
Cc1cccc(C)c1Nc1n[nH]c(=S)s1	18.3% (inactive)	33.8% (inactive)	45.5% (inactive)	0.8% (inactive)	44.5% (inactive)	13.9% (inactive)
OCc1cc2ccccc2c2c3c(ccc12)OCO3	39.9% (inactive)	4.6% (inactive)	20.7% (inactive)	-37.9% (inactive)	-1.05% (inactive)	15.9% (inactive)
C=C(C)Cc1c(C)c(Cl)cc(Cl)c1OC(=O)Nc1ccccc1	31.8% (inactive)	9.6% (inactive)	30.6% (inactive)	9.35% (inactive)	29.9% (inactive)	19.7% (inactive)
Cc1cc(C)c(NC(=O)Nc2ccc(C(Cl)(Cl)Cl)cc2)c(C)c1	4.9% (inactive)	11.5% (inactive)	8.8% (inactive)	7% (inactive)	2.9% (inactive)	2.8% (inactive)
COC(=O)C1(C(=O)OC)CC(=O)c2c(OC(=O)c3cccc(OC)c3C#N)ccc(OC(=O)c3cccc(OC)c3C#N)c2C1	1.05% (inactive)	3.95% (inactive)	-11.5% (inactive)	-4.35% (inactive)	0.05% (inactive)	16.9% (inactive)
CN(C)S(=O)(=O)C1(c2ccccc2)CCCC1	15.1% (inactive)	9.85% (inactive)	6.2% (inactive)	-1.5% (inactive)	-7% (inactive)	1.9% (inactive)
O=S(=O)(O)CCCCO	4.4% (inactive)	-29.9% (inactive)	0.9% (inactive)	22.2% (inactive)	6.15% (inactive)	10.2% (inactive)
CCCCCCCCCCCCCCCCCCCCCCCCCCCCCCS(=O)(=O)Cl	14.7% (inactive)	28.1% (inactive)	16.9% (inactive)	18.8% (inactive)	33.9% (inactive)	-18.9% (inactive)
C=CCOC(=O)c1ccccc1O	12.9% (inactive)	-12.1% (inactive)	-13.3% (inactive)	-0.9% (inactive)	-21.2% (inactive)	12.8% (inactive)
O=C(COc1ccc(Cl)cc1C(=O)O)NCc1ccc([N+](=O)[O-])cc1	-9.45% (inactive)	8.1% (inactive)	20.8% (inactive)	-10.9% (inactive)	-9.85% (inactive)	-24.6% (inactive)
COc1ccc(OC)c2c(=O)cc(C)oc12	-15.7% (inactive)	-7.8% (inactive)	-16.3% (inactive)	-3.4% (inactive)	-7.65% (inactive)	-10.4% (inactive)
CN1CCS(=O)(=O)CC1	5.4% (inactive)	-40% (inactive)	-17.6% (inactive)	-2.55% (inactive)	1.75% (inactive)	5.05% (inactive)
CS(=O)(=O)OC1C(OC(=O)c2ccccc2)COC(OCc2ccccc2)C1OS(C)(=O)=O (centres undefined)	-5.4% (inactive)	13.2% (inactive)	-11.9% (inactive)	-13.3% (inactive)	5.35% (inactive)	5.7% (inactive)
COCc1nc2c(=O)[nH]c(N)nc2[nH]c1=O	2.55% (inactive)	-3.55% (inactive)	-4.8% (inactive)	-0.25% (inactive)	1.7% (inactive)	1.1% (inactive)
CCCCCCCC[N+](C)(C)C	-48.8% (inactive)	-44.5% (inactive)	-26.6% (inactive)	11.5% (inactive)	-28.7% (inactive)	-39.8% (inactive)
O=P(CCCCCCCCCCP(=O)(c1ccccc1)c1ccccc1)(c1ccccc1)c1ccccc1	-11% (inactive)	2.6% (inactive)	23.5% (inactive)	9.55% (inactive)	2.3% (inactive)	29.5% (inactive)
Nc1nc(N)c(N=O)c(N)n1	-10.9% (inactive)	-8.85% (inactive)	0.6% (inactive)	21% (inactive)	3.5% (inactive)	15.2% (inactive)

Reference: PubChem BioAssay (NCI)
